This passage reports outcome and AC50 results from PubChem BioAssay (EPA / NIEHS).

“And” between values parts separate entries of the source, which are not always exact repeats. Equal entries are not always repeated. Where a structure was tested more than once in an assay, its records may differ in their call. The source made the active and inactive calls. Rule for the calls: active = hit-call score of the fitted dose curve at least 0.9, where 1 is the maximum; inactive = score below 0.9.

Assay [1] can be described thus: ATG_GLI_CIS: Attagene CIS-FACTORIAL HepG2 Assay for human Zinc Finger Protein GLI1 (AID 2282945). The following applies: HepG2, Attagene cis-factorial reporter mRNA, GLI element; actives raise or lower the signal. The essentials: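 HepG2 cells transiently transfected with cis-promoter multiplexed reporter units report endogenous transcription factor activity. After 24 h chemical exposure, reporter mRNA was quantified by RT-PCR, 6-FAM labelling, HpaI digestion and capillary electrophoresis, with bidirectional fitting against DMSO.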

In assay [2] the target is Bile acid receptor (Homo sapiens) (UniProt Q96RI1). Description: ATG_IR1_CIS: Attagene CIS-FACTORIAL HepG2 Assay for human Nuclear Receptor Subfamily 1 Group H Member 4 (NR1H4), IR1 submotif (AID 2282946). Particulars: IR1 reporter transcription, actives raise or lower the signal. The essentials: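 Transient MRTU transfection, HepG2; 24 h dosing; RNA → RT-PCR → 6-FAM primer extension → HpaI digest → capillary electrophoresis fluorescence. Gain/loss of signal fitted relative to DMSO.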
Sequence of Bile acid receptor (Homo sapiens) (Q96RI1 whole entry, looked up): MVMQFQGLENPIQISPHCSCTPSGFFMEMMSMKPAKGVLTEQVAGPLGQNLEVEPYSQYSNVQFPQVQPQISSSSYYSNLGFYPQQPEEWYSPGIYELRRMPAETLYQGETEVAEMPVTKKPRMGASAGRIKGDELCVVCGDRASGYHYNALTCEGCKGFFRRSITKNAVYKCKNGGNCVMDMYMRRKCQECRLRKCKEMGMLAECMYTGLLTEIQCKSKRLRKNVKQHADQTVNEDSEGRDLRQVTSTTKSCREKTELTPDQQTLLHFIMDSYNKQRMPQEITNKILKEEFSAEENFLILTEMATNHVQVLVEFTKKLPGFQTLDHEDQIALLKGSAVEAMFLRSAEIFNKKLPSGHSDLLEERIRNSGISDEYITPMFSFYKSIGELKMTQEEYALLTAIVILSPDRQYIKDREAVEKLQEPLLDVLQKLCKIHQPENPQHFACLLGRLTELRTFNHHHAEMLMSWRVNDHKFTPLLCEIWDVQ

Assay [3] can be described thus: ATG_GRE_CIS: Attagene CIS-FACTORIAL HepG2 Assay for human Glucocorticoid Response Elements (GRE) (AID 2282947). The following applies: HepG2 GRE cis-reporter, Attagene multiplex mRNA; actives raise or lower the signal. The method in brief:
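HepG2 cells transiently transfected with multiple cis-promoter reporter units measure endogenous TF activity; 24 h compound exposure. Reporter mRNA quantified by RT-PCR, FAM labelling, HpaI digestion and capillary electrophoresis; bidirectional fit vs DMSO baseline.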

Assay [4] can be described thus: ATG_ISRE_CIS: Attagene CIS-FACTORIAL HepG2 Assay for human Interferon Regulatory Factor 1 (IRF1) binding to an Interferon-Stimulated Response Element (ISRE) (AID 2282948). The following applies: HepG2 ISRE cis-reporter (Attagene), mRNA transcription readout; actives raise or lower the signal. The method in brief:
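HepG2 cells transiently transfected with multiplexed cis-promoter reporter units; after 24 h compound exposure, reporter mRNA quantified by RT-PCR, FAM labelling, HpaI digestion and capillary electrophoresis. Bidirectional fit versus DMSO baseline.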

Assay [5] can be described thus: ATG_M_32_CIS: Attagene CIS-FACTORIAL HepG2 Assay for M32 Transcription Factor (Internal Marker) (AID 2282949).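 Note: background control marker of the multiplexed CIS panel rather than a real target.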 Particulars: HepG2 Attagene cis-factorial M32 reporter, mRNA; actives raise or lower the signal. The essentials:
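Following 24 h chemical exposure of HepG2 cells transiently expressing cis-promoter reporter constructs, reporter transcript levels were determined by RT-PCR with fluorescent labelling and capillary electrophoresis, then fitted bidirectionally against DMSO.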

Assay [6] is described as follows: ATG_M_06_CIS: Attagene CIS-FACTORIAL HepG2 Assay for M06 Transcription Factor (Internal Marker) (AID 2282950). The following applies: HepG2 Attagene CIS-FACTORIAL M06 internal marker reporter; actives raise or lower the signal. The method in brief: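 HepG2 liver cells, 24 h exposure. Reporter transcripts from transfected cis-element constructs quantified by RT-PCR/capillary electrophoresis fluorescence. Bidirectional curve fit against DMSO.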

In assay [7] the target is Hypoxia-inducible factor 1-alpha (Homo sapiens) (UniProt Q16665). Nature of the assay: ATG_HIF1a_CIS: Attagene CIS-FACTORIAL HepG2 Assay for human Hypoxia Inducible Factor 1 (HIF1A) (AID 2282951). The following applies: HepG2 Attagene cis-factorial HIF1a reporter transcription; actives raise or lower the signal. The essentials: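 Measures endogenous transcription-factor activity through cis-regulated reporter mRNA in HepG2. Cells dosed 24 h; transcripts quantified by RT-PCR with 6-FAM-labelled products separated by capillary electrophoresis; DMSO serves as negative control.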
Sequence of Hypoxia-inducible factor 1-alpha (Homo sapiens) (Q16665 whole entry, looked up): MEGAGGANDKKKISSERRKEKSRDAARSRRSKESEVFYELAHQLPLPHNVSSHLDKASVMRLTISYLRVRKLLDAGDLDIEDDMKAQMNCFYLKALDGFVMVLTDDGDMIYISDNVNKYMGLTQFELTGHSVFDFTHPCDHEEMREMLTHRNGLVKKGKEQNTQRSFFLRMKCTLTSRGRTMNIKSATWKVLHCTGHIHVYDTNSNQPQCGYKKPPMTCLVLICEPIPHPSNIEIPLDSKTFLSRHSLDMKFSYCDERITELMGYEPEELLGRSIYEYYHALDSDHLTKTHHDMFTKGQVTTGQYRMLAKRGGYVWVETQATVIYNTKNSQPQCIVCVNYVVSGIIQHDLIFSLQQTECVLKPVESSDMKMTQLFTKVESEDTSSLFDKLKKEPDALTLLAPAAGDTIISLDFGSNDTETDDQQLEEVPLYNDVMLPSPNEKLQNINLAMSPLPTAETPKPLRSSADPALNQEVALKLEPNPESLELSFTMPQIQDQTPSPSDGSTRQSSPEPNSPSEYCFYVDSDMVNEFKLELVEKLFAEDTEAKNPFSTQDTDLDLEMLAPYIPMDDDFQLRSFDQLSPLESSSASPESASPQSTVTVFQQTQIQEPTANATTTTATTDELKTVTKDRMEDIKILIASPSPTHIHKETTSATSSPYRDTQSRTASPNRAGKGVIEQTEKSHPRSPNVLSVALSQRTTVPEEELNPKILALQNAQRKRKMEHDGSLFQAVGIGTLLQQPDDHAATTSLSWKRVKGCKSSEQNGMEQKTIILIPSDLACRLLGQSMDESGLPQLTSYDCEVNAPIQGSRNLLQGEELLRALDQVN

Assay [8] deals with Hepatocyte nuclear factor 6 (Homo sapiens) (UniProt Q9UBC0). Nature of the assay: ATG_HNF6_CIS: Attagene CIS-FACTORIAL HepG2 Assay for human Hepatocyte Nuclear Factor 6 (HNF6) (AID 2282952). The following applies: HepG2 Attagene cis-factorial HNF6 reporter transcription; actives raise or lower the signal. The method in brief: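 HepG2 cells transiently transfected with cis-element-driven multiplexed reporter units measuring endogenous transcription factor activity. After 24 h exposure, reporter mRNA quantified by RT-PCR, FAM-labelled fragments and capillary electrophoresis; bidirectional fitting versus DMSO.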
Sequence of Hepatocyte nuclear factor 6 (Homo sapiens) (Q9UBC0 whole entry, looked up, the tested form may be a part): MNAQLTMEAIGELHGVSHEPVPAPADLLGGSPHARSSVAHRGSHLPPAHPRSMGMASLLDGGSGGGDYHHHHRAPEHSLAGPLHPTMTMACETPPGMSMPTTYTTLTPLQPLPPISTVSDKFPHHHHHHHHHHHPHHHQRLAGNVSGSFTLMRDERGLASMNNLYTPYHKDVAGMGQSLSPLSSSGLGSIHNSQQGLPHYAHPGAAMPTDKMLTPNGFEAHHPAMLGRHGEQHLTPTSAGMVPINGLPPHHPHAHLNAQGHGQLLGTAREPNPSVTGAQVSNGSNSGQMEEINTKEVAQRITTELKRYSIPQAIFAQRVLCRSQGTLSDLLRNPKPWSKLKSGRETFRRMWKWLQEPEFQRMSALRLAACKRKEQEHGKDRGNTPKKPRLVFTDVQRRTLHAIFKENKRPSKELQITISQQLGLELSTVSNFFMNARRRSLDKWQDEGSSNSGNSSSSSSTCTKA

For assay [9], the target named is Heat shock factor protein 1 (Homo sapiens) (UniProt Q00613). Nature of the assay: ATG_HSE_CIS: Attagene CIS-FACTORIAL HepG2 Assay for human Heat Shock Transcription Factor 1 (HSE) (AID 2282953). Particulars: HepG2 HSE cis-reporter, Attagene RNA transcription; actives raise or lower the signal. The method in brief: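 Endogenous transcription factor activity captured via cis-promoter reporter units transfected into HepG2; treatment lasted 24 h. Fluorescence intensity of reporter fragments analysed with bidirectional curve fitting, DMSO baseline.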
Sequence of Heat shock factor protein 1 (Homo sapiens) (Q00613 whole entry, looked up, the tested form may be a part): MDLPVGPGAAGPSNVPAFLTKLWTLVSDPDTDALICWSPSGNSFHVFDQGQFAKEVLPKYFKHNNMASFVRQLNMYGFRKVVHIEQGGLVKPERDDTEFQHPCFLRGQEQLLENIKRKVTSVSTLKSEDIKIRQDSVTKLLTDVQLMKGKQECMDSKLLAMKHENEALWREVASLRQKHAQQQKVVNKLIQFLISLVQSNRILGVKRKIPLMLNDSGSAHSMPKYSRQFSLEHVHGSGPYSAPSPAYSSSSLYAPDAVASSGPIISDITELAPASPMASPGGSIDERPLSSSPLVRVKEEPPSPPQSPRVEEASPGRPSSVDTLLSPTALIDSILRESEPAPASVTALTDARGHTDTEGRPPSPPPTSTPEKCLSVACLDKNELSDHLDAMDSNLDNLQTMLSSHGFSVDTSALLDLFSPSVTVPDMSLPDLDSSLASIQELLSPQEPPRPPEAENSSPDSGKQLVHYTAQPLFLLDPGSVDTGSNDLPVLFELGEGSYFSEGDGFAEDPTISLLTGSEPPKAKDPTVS

Assay [10] in a line: ATG_MRE_CIS: Attagene CIS-FACTORIAL HepG2 Assay for human Metal Responsive Element (MRE) (AID 2282954). The following applies: HepG2 MRE cis-reporter transcription, Attagene multiplex; actives raise or lower the signal. The essentials: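 HepG2 cells transiently transfected with multiple cis-element reporter units measure endogenous MTF1-driven transcription. After 24 h compound exposure, reporter mRNA is quantified by RT-PCR with 6-FAM labelling, HpaI digestion and capillary electrophoresis; bidirectional fits versus DMSO.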

The nature of assay [11]: ATG_PBREM_CIS: Attagene CIS-FACTORIAL HepG2 Assay for human Phenobarbital-responsive Enhancer Module (PBREM) (AID 2282955). The following applies: HepG2 PBREM cis-reporter, Attagene multiplexed transcription; actives raise or lower the signal. The essentials: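 Fluorescence of labelled reporter cDNA fragments, resolved by capillary electrophoresis, gives mRNA induction in transfected HepG2 cells treated for 24 h; DMSO serves as negative control and baseline.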

The target in assay [12] is Paired box protein Pax-6 (Homo sapiens) (UniProt P26367). Nature of the assay: ATG_Pax6_CIS: Attagene CIS-FACTORIAL HepG2 Assay for human Paired Box 6 (PAX6) (AID 2282956). The following applies: HepG2 CIS-FACTORIAL PAX6 reporter transcription, RNA readout; actives raise or lower the signal. The method in brief:
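HepG2 cells transiently transfected with multiplexed cis-promoter reporter units (endogenous TF activity) were dosed for 24 h. Reporter mRNA was quantified by RT-PCR, 6-FAM labeling, HpaI digestion and capillary electrophoresis; bidirectional fitting versus DMSO baseline.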

A short description of assay [13]: ATG_PXRE_CIS: Attagene CIS-FACTORIAL HepG2 Assay for human Pregnane X Receptor Element (PXRE) (AID 2282957). Particulars: HepG2 Attagene CIS-FACTORIAL PXRE reporter, mRNA; actives raise or lower the signal. The essentials:
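HepG2 cells transiently transfected with cis-element-driven multiplexed reporter units; after 24 h chemical exposure, reporter mRNA measured by RT-PCR, 6-FAM labelling, HpaI digestion and capillary electrophoresis. Bidirectional fitting relative to DMSO.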

A short description of assay [14]: ATG_PPRE_CIS: Attagene CIS-FACTORIAL HepG2 Assay for human Peroxisome Proliferator-activated Response Element (PPRE) (AID 2282958). The following applies: HepG2 PPRE cis-element reporter, Attagene transcription factor profiling; actives raise or lower the signal. The essentials:
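Cells are first transfected transiently with the multiplexed reporter library, then dosed for 24 h. Total RNA is reverse-transcribed, amplified, fluorescently end-labeled and HpaI-cut before capillary electrophoresis; activity is fitted bidirectionally against DMSO controls.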

Assay [15] in a line: ATG_RORE_CIS: Attagene CIS-FACTORIAL HepG2 Assay for human RAR-related Orphan Receptor Element (RORE) (AID 2282959). The following applies: HepG2 Attagene cis-factorial RORE reporter, mRNA; actives raise or lower the signal. The method in brief: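 Cells were HepG2 carrying transfected cis-regulated reporter constructs, dosed for 24 hours. Total RNA was reverse-transcribed and reporter cDNA amplified, fluorescently labeled and sized by capillary electrophoresis. Activity was fitted bidirectionally relative to DMSO.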

The nature of assay [16]: ATG_Sox_CIS: Attagene CIS-FACTORIAL HepG2 Assay for human SRY-box transcription factor (SOX) (AID 2282960). The following applies: HepG2 Attagene cis-factorial SOX reporter, mRNA; actives raise or lower the signal. The method in brief:
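Transient MRTU transfection of HepG2; 24 h compound incubation; TriZol RNA, oligo(dT) RT, PCR, 6-FAM primer extension, HpaI cut, CE. Bidirectional fit, DMSO = baseline.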

The target in assay [17] is Transcription factor Sp1 (Homo sapiens) (UniProt P08047). Nature of the assay: ATG_Sp1_CIS: Attagene CIS-FACTORIAL HepG2 Assay for human Specificity Protein 1 (Sp1) (AID 2282961). The following applies: HepG2 Sp1 cis-reporter transcription, actives raise or lower the signal. The method in brief: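 Endogenous Sp1 activity was gauged in human liver HepG2 cells bearing transfected reporter units under a cis-regulating promoter. After 24 h dosing, reporter mRNA was quantified by RT-PCR with capillary electrophoresis, and activity fitted bidirectionally versus DMSO.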
Sequence of Transcription factor Sp1 (Homo sapiens) (P08047 whole entry, looked up): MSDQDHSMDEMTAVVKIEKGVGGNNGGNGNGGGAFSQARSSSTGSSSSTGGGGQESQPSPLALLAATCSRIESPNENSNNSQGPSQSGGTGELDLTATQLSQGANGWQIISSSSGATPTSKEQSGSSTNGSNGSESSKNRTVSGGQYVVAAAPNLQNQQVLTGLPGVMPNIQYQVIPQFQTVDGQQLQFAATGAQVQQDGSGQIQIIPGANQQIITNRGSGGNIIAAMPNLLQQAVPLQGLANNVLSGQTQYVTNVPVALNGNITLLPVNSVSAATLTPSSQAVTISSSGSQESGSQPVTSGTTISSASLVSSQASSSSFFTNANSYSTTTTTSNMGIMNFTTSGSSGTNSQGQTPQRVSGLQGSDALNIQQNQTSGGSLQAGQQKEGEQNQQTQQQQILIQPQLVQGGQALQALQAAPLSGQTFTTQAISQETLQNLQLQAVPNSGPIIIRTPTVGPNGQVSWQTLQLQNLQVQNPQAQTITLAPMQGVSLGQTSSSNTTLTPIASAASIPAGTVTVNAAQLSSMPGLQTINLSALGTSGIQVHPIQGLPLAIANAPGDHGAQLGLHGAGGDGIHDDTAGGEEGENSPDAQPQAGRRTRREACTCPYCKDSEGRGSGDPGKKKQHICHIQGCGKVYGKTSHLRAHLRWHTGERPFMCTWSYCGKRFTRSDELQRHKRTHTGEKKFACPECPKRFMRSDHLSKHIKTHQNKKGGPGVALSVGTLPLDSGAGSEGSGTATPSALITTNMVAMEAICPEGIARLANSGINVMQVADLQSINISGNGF

Assay [18] in a line: ATG_SREBP_CIS: Attagene CIS-FACTORIAL HepG2 Assay for human Sterol Regulatory Element Binding (SREBP) (AID 2282962). Particulars: HepG2 Attagene cis-factorial SREBP reporter, mRNA; actives raise or lower the signal. The method in brief: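 HepG2 cells transiently transfected with multiplexed cis-element reporter units report endogenous transcription factor activity. After 24 h of chemical exposure, reporter mRNA was quantified by RT-PCR, 6-FAM labelling, HpaI digestion and capillary electrophoresis; bidirectional fits used DMSO as baseline.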

For assay [19], the target named is Signal transducer and activator of transcription 3 (Homo sapiens) (UniProt P40763). Nature of the assay: ATG_STAT3_CIS: Attagene CIS-FACTORIAL HepG2 Assay for human Signal Transducer and Activator of Transcription 3 (STAT3) (AID 2282963). Particulars: HepG2, Attagene cis-factorial STAT3 reporter transcription; actives raise or lower the signal. The method in brief: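 HepG2 cells transiently transfected with cis-element-driven multiple reporter transcription units; after 24 h chemical exposure, reporter mRNA measured by RT-PCR, 6-FAM primer-extension labelling, HpaI digestion and capillary electrophoresis. Bidirectional fitting versus DMSO baseline.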
Sequence of Signal transducer and activator of transcription 3 (Homo sapiens) (P40763 whole entry, looked up): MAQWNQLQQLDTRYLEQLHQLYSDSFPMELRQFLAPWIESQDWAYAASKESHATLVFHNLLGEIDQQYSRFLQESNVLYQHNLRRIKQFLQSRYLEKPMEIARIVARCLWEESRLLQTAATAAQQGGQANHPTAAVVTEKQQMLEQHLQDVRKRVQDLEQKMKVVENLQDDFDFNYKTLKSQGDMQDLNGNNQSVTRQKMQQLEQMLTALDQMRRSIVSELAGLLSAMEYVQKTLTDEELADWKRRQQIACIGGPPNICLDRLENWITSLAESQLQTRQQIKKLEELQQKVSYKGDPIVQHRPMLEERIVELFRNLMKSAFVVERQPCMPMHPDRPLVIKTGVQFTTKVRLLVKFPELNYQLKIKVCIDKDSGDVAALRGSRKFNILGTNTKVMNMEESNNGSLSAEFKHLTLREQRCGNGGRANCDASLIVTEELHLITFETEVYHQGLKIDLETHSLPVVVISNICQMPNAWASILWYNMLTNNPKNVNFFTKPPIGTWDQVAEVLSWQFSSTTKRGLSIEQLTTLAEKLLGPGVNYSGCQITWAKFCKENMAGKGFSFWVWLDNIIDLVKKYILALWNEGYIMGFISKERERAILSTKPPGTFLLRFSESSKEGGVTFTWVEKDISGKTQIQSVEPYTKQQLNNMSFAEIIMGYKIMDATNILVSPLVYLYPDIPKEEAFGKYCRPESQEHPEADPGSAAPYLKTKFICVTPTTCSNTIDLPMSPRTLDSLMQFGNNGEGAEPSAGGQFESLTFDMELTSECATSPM

Assay [20] in a line: ATG_TA_CIS: Attagene CIS-FACTORIAL HepG2 Assay for human TA Basal Promoter (AID 2282964). Particulars: HepG2 Attagene CIS-factorial TA basal promoter reporter; actives raise or lower the signal. The method in brief: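 Fluorescence from labelled RT-PCR reporter fragments, separated by capillary electrophoresis, gives the signal. Cells: HepG2 transiently carrying multiple reporter units, 24 h chemical dosing. Gain or loss relative to DMSO.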

Sequence of Paired box protein Pax-6 (Homo sapiens) (P26367 whole entry, looked up): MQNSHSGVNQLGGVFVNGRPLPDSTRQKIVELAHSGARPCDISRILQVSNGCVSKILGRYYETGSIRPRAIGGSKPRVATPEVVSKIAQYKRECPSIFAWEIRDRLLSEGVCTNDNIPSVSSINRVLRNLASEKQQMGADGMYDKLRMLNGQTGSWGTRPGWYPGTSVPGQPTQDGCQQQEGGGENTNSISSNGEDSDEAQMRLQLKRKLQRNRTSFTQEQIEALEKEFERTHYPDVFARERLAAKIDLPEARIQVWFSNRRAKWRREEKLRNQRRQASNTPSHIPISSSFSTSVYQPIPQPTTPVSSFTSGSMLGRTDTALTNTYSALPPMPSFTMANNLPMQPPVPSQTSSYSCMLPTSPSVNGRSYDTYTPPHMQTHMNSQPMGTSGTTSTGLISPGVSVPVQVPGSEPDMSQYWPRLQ

The term AC50 denotes the concentration at which the activity in the assay is half-maximal. `O=C(O)C(F)(F)C(F)(F)C(F)(F)C(F)(F)C(F)(F)C(F)(F)C(F)(F)C(F)(F)Cl`: the call in assay [1], in assay [2], in [3], in assay [5], in assay [6] and in assay [8] was inactive. Further, the result in assay [11], in [13], in assay [16], in [17], in assay [18] and in [19] was inactive. Moreover, the outcome in assay [20] was inactive. In addition, the AC50 was 32.1 µM (active) and 50 µM (active) in [4]; 50 µM (active) in assay [7]; 75.8 µM (active) and 82.1 µM (active) in assay [9]; 55.5 µM (active) and 66.6 µM (active) in assay [10]; 59.1 µM (active) and 50 µM (active) in [12]; 13.7 µM (active) in assay [13]. Besides, the AC50 in assay [14] is 39.2 µM (active) and 35.4 µM (active); in [15] it was 28.4 µM (active) and 57.9 µM (active); in assay [20], 50 µM (active).

Take `O=C(O)C(F)(F)C(F)(F)F`: the call in assay [1], in assay [2], in assay [3], in [4], in assay [5] and in [6] was inactive. Also, the outcome in assay [7], in assay [8], in assay [9], in assay [10], in assay [11] and in [12] was inactive. For the same compound, the outcome in assay [13], in [14], in assay [15], in [16], in assay [17] and in assay [18] was inactive. The compound was called inactive in assay [19] and in assay [20].

Regarding `CC(C)c1ccccc1N`, the call in assay [1], in [2], in assay [3], in [4], in assay [5] and in assay [6] was inactive. The compound was called inactive in assay [7], in [8], in assay [9], in assay [10], in assay [11] and in [12]. Also, the compound was classed as inactive in [14], in assay [15], in assay [16], in assay [17], in assay [18] and in assay [19]. Also, the result in assay [20] was inactive. Also, in assay [13], the AC50 is 34.9 µM (active).
